Earlier results as cited in PubChem BioAssay AID977611.
Among all 3,900 compounds or so, about 3,900 (100%) were called active. No cut-off is given here; in the data, nearly all actives have Kd up to about 4200 µM. The set was probably picked from earlier hits. Some of the results follow. Where a SMILES comes first, the peptide text is derived from it. Non-standard residues stand in square brackets, D forms with d. Square brackets hold non-standard residues; d marks the D form. Residues, ends and D or L forms follow the SMILES beside them. Peptide text beside a SMILES is read from it. [ ]: non-standard residue; d: D form. *: point of attachment. Lys(Me3) = C[N+](C)(C)CCCC[C@H](N)C(=O)O; Orn(CH(NH2)2) = NC(N)NCCC[C@H](N)C(=O)O; For = O=C*

Assay: PubChem AID 977611
Conditions: PDB protein-ligand complexes, literature Kd

O=C(c1ccccc1)N(O)CC[C@@H](c1ccc(Cl)c(Cl)c1)[P+](O)(O)O
Kd (protein: 1-DEOXY-D-XYLULOSE 5-PHOSPHATE REDUCTOISOMERASE, PDB entry 3zhx): 0.21 µM (active)

O=C(c1ccccc1Nc1cccc(C(F)(F)F)c1)N(O)CC[C@@H](c1ccc(Cl)c(Cl)c1)[P+](O)(O)O
Kd (protein: 1-DEOXY-D-XYLULOSE 5-PHOSPHATE REDUCTOISOMERASE, PDB entry 3zhz): 0.09 µM (active)

O=C(c1ccccc1Cn1cncn1)N(O)CC[C@@H](c1ccc(Cl)c(Cl)c1)[P+](O)(O)O
Kd (protein: 1-DEOXY-D-XYLULOSE 5-PHOSPHATE REDUCTOISOMERASE, PDB entry 3zi0): 0.04 µM (active)

CC(C)C[C@H](NC(=O)[C@H](Cc1cnc[nH]1)NC(=O)[C@H](CO)NC(=O)[C@H](CO)NC(=O)[C@H](Cc1cnc[nH]1)NC(=O)[C@H](C)NC(=O)[C@@H](N)CCCN=C(N)N)C(=O)N[C@@H](CCCCN(C)C)C(=O)N[C@@H](CO)C(=O)N[C@@H](CCCCN)C(=O)N[C@@H](CCCCN)C(=O)NCC(=O)N[C@@H](CCC(N)=O)C(=O)N[C@@H](CO)C(=O)N[C@H](C(=O)O)[C@@H](C)O
Kd (protein: Tumor suppressor p53-binding protein 1, 53BP1 tandem Tudor domains, PDB entry 2mwo): 20 µM (active)

CSCC[C@H](NC(=O)[C@H](CC(C)C)NC(=O)[C@H](CCCCN(C)C)NC(=O)[C@H](CCCCN)NC(=O)[C@H](Cc1cnc[nH]1)NC(=O)[C@H](CCCN=C(N)N)NC(=O)[C@H](CO)NC(=O)[C@@H](NC(=O)[C@@H](N)CO)[C@@H](C)O)C(=O)N[C@@H](Cc1ccccc1)C(=O)N[C@@H](CCCCN)C(=O)N[C@H](C(=O)O)[C@@H](C)O
Kd (protein: Tumor suppressor p53-binding protein 1, 53BP1 tandem Tudor domains, PDB entry 2mwp): 0.9 µM (active)

CC(C)C[C@H](NC(=O)[C@H](CC(=O)O)NC(=O)CNC(=O)[C@H](CCCN=C(N)N)NC(=O)CNC(=O)[C@H](Cc1cnc[nH]1)NC=O)C(=O)NCC(=O)N[C@@H](CCCN=C(N)N)C(=O)N[C@@H](CC(C)C)C(=O)N[C@@H](CCCCN)C(=O)N[C@@H](CCCCN)C(N)=O (For-HGRGDLGRLKK-NH2)
Kd (protein: Integrin alpha V beta 6, PDB entry 4um9): 0.0085 µM (active)

CC(C)C[C@H](NC(=O)[C@@H](NC(=O)[C@H](CCCC[N+](C)(C)C)NC(=O)[C@H](CCCNC(N)N)NC(=O)[C@@H](N)Cc1cnc[nH]1)C(C)C)C(=O)N[C@@H](CCCNC(N)N)C(=O)O (H-H[Orn(CH(NH2)2)][Lys(Me3)]VL[Orn(CH(NH2)2)]-OH)
Kd (protein: Polycomb protein EED, PDB entry 3jpx): 235 µM (active)

CC(C)C[C@H](NC(=O)[C@@H](NC(=O)[C@H](CCCC[N+](C)(C)C)NC(=O)[C@H](CCCNC(N)N)NC(=O)[C@H](Cc1cnc[nH]1)NC(=O)[C@@H](N)CCCNC(N)N)C(C)C)C(=O)N[C@H](C=O)CCCNC(N)N (H-[Orn(CH(NH2)2)]H[Orn(CH(NH2)2)][Lys(Me3)]VL[Orn(CH(NH2)2)]-aldehyde)
Kd (protein: Polycomb protein EED residues 77-441, PDB entry 3ij1): 20 µM (active)

CC(C)C[C@H](NC(=O)[C@@H](NC(=O)[C@@H](CCCC[N+](C)(C)C)NC(=O)[C@H](CCCNC(N)N)NC(=O)[C@H](Cc1cnc[nH]1)NC(=O)[C@@H](N)CCCNC(N)N)C(C)C)C(=O)N[C@@H](CCCNC(N)N)C(=O)O
Kd (protein: JMJD2A-tudor, PDB entry 2qqs): 0.4 µM (active)

CN(C)c1ccc(C(c2ccc(O)cc2)c2ccc(N(C)C)cc2)cc1
Kd (protein: Immunoglobulin lambda variable domain L5(L89S), PDB entry 4k3h): 0.14 µM (active)

CN(C)c1ccc(C(c2ccc(N(C)C)cc2)c2ccc(N(C)C)cc2)cc1
Kd (protein: Putative regulatory protein, PDB entry 3vw1): 21.2 µM (active)

Nc1ccc2[nH]c(=O)c3ccccc3c2c1
Kd (protein: Putative ADP-ribosyltransferase Certhrax, PDB entry 4fk7): 5.8 µM (active)

Nc1ncnc2c1ncn2[C@@H]1O[C@H](CO[P+](O)(O)OS(O)(O)O)[C@@H](O)[C@H]1O
Kd (protein: Adenylyl-sulfate kinase 1, chloroplastic, PDB entry 4fxp): 80.4 µM (active)

Nc1ncnc2c1ncn2[C@@H]1O[C@H](CO)[C@@H](O[P+](O)(O)OC[C@H]2O[C@@H](n3ccc(=O)[nH]c3=O)[C@H](O)[C@@H]2O)[C@H]1O
Kd (protein: Poly(A) RNA polymerase protein cid1, PDB entry 4nku): 21.3 µM (active)

Nc1ncnc2c1ncn2[C@@H]1O[C@H](CO[P+](O)(O)O)[C@@H](O)[C@H]1O[C@H]1O[C@H](CO[P+](O)(O)O)[C@@H](O)[C@H]1O
Kd (protein: E3 ubiquitin-protein ligase RNF146 RNF146(RING-WWE), PDB entry 4qpl): 0.039 µM (active)

Nc1ncnc2c1ncn2[C@@H]1O[C@H](CO[P+](O)(O)O[P+](O)(O)N[P+](O)(O)O)[C@@H](O)[C@H]1O
Kd (protein: INOSITOL-PENTAKISPHOSPHATE 2-KINASE, PDB entry 4axd): 37 µM (active) | Kd (protein: N-acetylhexosamine 1-phosphate kinase NahK, PDB entry 4ock): 8.3 µM (active) | Kd (protein: N-acetylhexosamine 1-phosphate kinase NahK, PDB entry 4ocv): 8.3 µM (active) | Kd (protein: Osmolarity sensor protein EnvZ, Histidine kinase, PDB entry 4kp4): 6.8 µM (active)

Nc1ncnc2c1ncn2[C@@H]1O[C@H](CO[P+](O)(O)O[P+](O)(O)OC[C@H]2O[C@H](O)[C@H](O)[C@@H]2O)[C@@H](O)[C@H]1O
Kd (protein: Poly [ADP-ribose] polymerase 14 MACRO DOMAIN 1, PDB entry 3q6z): 192 µM (active) | Kd (protein: Poly [ADP-ribose] polymerase 14 MACRO DOMAIN 1 and 2, PDB entry 3vfq): 6.4 µM (active) | Kd (protein: Poly [ADP-ribose] polymerase 14 MACRO DOMAIN 2, PDB entry 3q71): 6 µM (active) | Kd (protein: Poly [ADP-ribose] polymerase 14 MACRO DOMAIN 3, PDB entry 4abk): 1.9 µM (active)

Nc1ncnc2c1ncn2[C@@H]1O[C@H](CO[P+](O)(O)O[P+](O)(O)O[P+](O)(O)O[P+](O)(O)O[P+](O)(O)OC[C@H]2O[C@@H](n3cnc4c(N)ncnc43)[C@H](O)[C@@H]2O)[C@@H](O)[C@H]1O
Kd (protein: Adenylate kinase, PDB entry 4w5j): 0.057 µM (active)

Nc1ncnc2c1ncn2[C@@H]1O[C@H](CO[P+](O)(O)O[P+](O)(O)O[P+](O)(O)O)[C@@H](O)[C@H]1O
Kd (protein: ADENYLATE CYCLASE TYPE 10, PDB entry 4usw): 2030 µM (active) | Kd (protein: Chaperone protein DnaK (N432M,Q433G,S434G mutation), PDB entry 4jn4): 1.38 µM (active) | Kd (protein: Hsp70 CHAPERONE DnaK (N432M,Q433G,S434G mutation), PDB entry 4jne): 1.38 µM (active) | Kd (protein: Nitrogen regulatory protein P-II hmGlnK2, PDB entry 4ozn): 4 µM (active) | Kd (protein: Protein hfq, PDB entry 3qo3): 0.125 µM (active) | Kd (protein: Walker B/D-loop D645N, D651A double mutant rat TAP1-NBD, PDB entry 4k8o): 170 µM (active)

NC(=O)C1=CN([C@H]2O[C@H](CO[P+](O)(O)O[P+](O)(O)OC[C@H]3O[C@@H](n4cnc5c(N)ncnc54)[C@H](O)[C@@H]3O)[C@@H](O)[C@H]2O)C=CC1
Kd (protein: Redox-sensing transcriptional repressor rex, PDB entry 3wgg): 39.9 µM (active)

C[C@H](NC(=O)[C@H](Cc1c[nH]c2ccccc12)NC(=O)[C@H](CC(N)=O)NC(=O)[C@@H](N)CC(N)=O)C(=O)N[C@@H](CC(=O)O)C(=O)N[C@@H](Cc1ccccc1)C(=O)N[C@@H](CO)C(=O)N[C@@H](CO)C(=O)N[C@H](C(=O)N[C@@H](Cc1c[nH]c2ccccc12)C(=O)N1CCC[C@H]1C(=O)O)[C@@H](C)O (H-NNWADFSSTWP-OH)
Kd (protein: Adaptor protein complex AP-2, subunit beta-1, PDB entry 3hs9): 0.49 µM (active)

CC(=O)N1CCC[C@H]1C(=O)N[C@@H](Cc1c[nH]c2ccccc12)C(=O)N[C@@H](C)C(=O)N[C@H](C(=O)N[C@@H](CS)C(=O)N[C@@H](CC(=O)O)C(=O)N[C@@H](CO)C(N)=O)[C@@H](C)O
Kd (protein: Thiol:disulfide interchange protein DsbAC30S, PDB entry 4od7): 8.3 µM (active)

H-PDVSSSTA-OH
Kd (protein: Speckle-type POZ protein, SPOPMATH, PDB entry 3ivq): 76.1 µM (active)

H-PHGGSWGQP-OH
Kd (protein: POM2 Fab, PDB entry 4j8r): 0.02 µM (active)

H-PDWDFN-NH2
Kd (protein: AP-1 COMPLEX SUBUNIT GAMMA-LIKE 2, PDB entry 3zhf): 120 µM (active)

NCCCC[C@H](NC(=O)[C@H](CO)NC(=O)[C@@H]1CCCN1)C(=O)N[C@@H](CCCCN)C(=O)N[C@@H](CCCNC(N)N)C(=O)N[C@@H](CCCCN)C(=O)N[C@@H](CCCNC(N)N)C(=O)N[C@@H](CO)C(=O)N[C@@H](CCCNC(N)N)C(=O)N[C@@H](Cc1c[nH]c2ccccc12)C(=O)N[C@@H](CC(N)=O)C(=O)N[C@@H](CCC(N)=O)C(=O)N[C@@H](CC(=O)O)C(=O)O (H-PSKK[Orn(CH(NH2)2)]K[Orn(CH(NH2)2)]S[Orn(CH(NH2)2)]WNQD-OH)
Kd (protein: the C-terminal RRM (RRM3) of human U2AF65, PDB entry 1opi): 0.05 µM (active)

C[C@H](NC(=O)[C@H](Cc1c[nH]c2ccccc12)NC(=O)[C@H](CC(N)=O)NC(=O)[C@H](CC(N)=O)NC(=O)[C@@H]1CCCN1)C(=O)N[C@@H](CC(=O)O)C(=O)N[C@@H](Cc1ccccc1)C(=O)N[C@@H](CO)C(=O)N[C@@H](CO)C(=O)N[C@H](C(=O)N[C@@H](Cc1c[nH]c2ccccc12)C(=O)N1CCC[C@H]1C(=O)O)[C@@H](C)O (H-PNNWADFSSTWP-OH)
Kd (protein: Adaptor protein complex AP-2, alpha 2 subunit, PDB entry 3hs8): 5 µM (active)
